Compounds without any hit were thinned out: in the full panel of roughly 79,000, 15% have a hit. A number with no mark means an inactive call. The source made the active and inactive calls. Rule as the data show it: active = growth inhibition above about 70%; inactive = the rest.

Here are results for 20 compounds from PubChem BioAssay (NCI).

Experiment [1] is described as follows: NCI Yeast Anticancer Drug Screen. Data for the rad50 strain (AID 155).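 Also: 0% = growth of vehicle-only cultures of the same strain.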 To be noted: S. cerevisiae rad50 strain growth inhibition; at 50.0 µM; hits give high values. In a few lines:
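Compounds were tested on a yeast strain with an engineered DNA damage repair alteration; the reported value is growth inhibition normalised to vehicle treatment.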

The nature of experiment [2]: NCI Yeast Anticancer Drug Screen. Data for the mec2-1 strain (AID 157). The note with it: S. cerevisiae mec2-1 strain, at 50.0 µM, hits give high values. In a few lines: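 mec2-1 yeast strain, carrying an alteration in DNA damage repair or cell cycle control, was exposed to compounds; growth inhibition was measured relative to vehicle-treated controls.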
Experiment [3] is described as follows: NCI Yeast Anticancer Drug Screen. Data for the sgs1 mgt1 strain (AID 161).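 Also: 0% = growth of cultures given vehicle only.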 To be noted: S. cerevisiae sgs1 mgt1 strain, at 50.0 µM, hits give high values. In a few lines:
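Compounds are added to genetically altered yeast, and growth is compared with cultures given vehicle alone to give percent inhibition.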

Experiment [4] is described as follows: NCI Yeast Anticancer Drug Screen. Data for the cln2 rad14 strain (AID 165).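 Also: 0% = growth equal to vehicle treated cultures.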 The note with it: S. cerevisiae cln2 rad14 strain, at 50.0 µM, hits give high values. In a few lines:
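Yeast carrying cln2 and rad14 alterations (cell cycle control and DNA damage repair) were exposed to compounds. Growth inhibition was measured against vehicle-treated controls.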

Experiment [5] in a line: NCI Yeast Anticancer Drug Screen. Data for the bub3 strain (AID 167). To be noted: S. cerevisiae bub3 mutant strain, at 50.0 µM, hits give high values. An outline of the steps:
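Growth of a checkpoint-deficient yeast mutant is measured after compound exposure. Values represent inhibition relative to vehicle.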

Experiment [6] is described as follows: NCI Yeast Anticancer Drug Screen. Data for the mlh1 rad18 strain (AID 175). The note with it: S. cerevisiae mlh1 rad18 strain growth inhibition; at 50.0 µM; hits give high values. An outline of the steps:
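Growth inhibition of the yeast strain was measured after compound exposure and expressed relative to vehicle-treated controls. The strain carries defined defects in DNA damage repair.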

For the compound `CN(C)CCSc1nc2ccccc2s1`, the growth inhibition is 7.6% in experiment [1]; 6.55% in experiment [2]; 28.7% in experiment [3]; 13.3% in experiment [4]; -16.6% in experiment [5]; 31.1% in experiment [6].
Regarding `Cc1ccc(NC(=O)CC2C(=O)Nc3ccccc3S2(=O)=O)c(C)c1` (stereo not given), the growth inhibition is -24.6% in experiment [1]; -24.8% in experiment [2]; -6.8% in experiment [3]; 20.6% in experiment [4]; -2.85% in experiment [5]; -10.6% in experiment [6].
Regarding `S=C(Nc1cccc2ccccc12)N1CCCCC1`, the growth inhibition in experiment [1] was 51.7%; in experiment [2] it was 39%; in experiment [3] it was 50.7%; in experiment [4], 18.1%; in experiment [5] it was 61%; in experiment [6] it was 35.7%.
Regarding `CCCCCCC(NC(C)=O)C(=O)O` (stereo not given), the growth inhibition is 3.85% in experiment [1]; -4.7% in experiment [2]; 13.9% in experiment [3]; 6.35% in experiment [4]; 4.3% in experiment [5]; 3.5% in experiment [6].
Take `C/C(CC(O)(C(F)(F)F)C(F)(F)F)=N\O`: the growth inhibition in experiment [1] was -29.8%; in experiment [2] it was -51.2%; in experiment [3], -20.4%; in experiment [4], -15.9%; in experiment [5] it was -19.5%; in experiment [6], -5.65%.
Consider `COC(=O)c1ccccc1NC(=O)C(=O)NNC(=O)c1ccncc1`, for which the growth inhibition was 10.3% in experiment [1]; -3% in experiment [2]; -4.4% in experiment [3]; 7.55% in experiment [4]; -0.8% in experiment [5]; 22.1% in experiment [6].
Consider `COc1ccc2c(c1)-c1c3c(cc4ccnc(c14)C2=O)OCO3`, for which the growth inhibition was 91.7% (active) in experiment [1]; 93% (active) in experiment [2]; 93.4% (active) in experiment [3]; 91.5% (active) in experiment [4]; 92% (active) in experiment [5]; 91.8% (active) in experiment [6].
Consider `C[C@@H]1OC2(O)[C@H]3CCCN3S(=O)(=O)CCN2C1=O` (stereo not given in full), for which the growth inhibition was 30.5% in experiment [1]; -14.8% in experiment [2]; -8.05% in experiment [3]; 16.7% in experiment [4]; -11.7% in experiment [5]; -1.2% in experiment [6].
On to `CNC(=O)C(C)NC(=O)C(Cc1ccccc1)NC(=O)OC(C)(C)C` (stereo not given), for which the growth inhibition in experiment [1] is -10.2%; in experiment [2], -57.7%; in experiment [3] it was -16.2%; in experiment [4], -28.8%; in experiment [5], -19.2%; in experiment [6] it was 1.05%.
Regarding `COc1ccc(C(=O)/C=C/c2ccc(OCC(=O)O)cc2)cc1`, the growth inhibition is 22.6% in experiment [1]; 12.3% in experiment [2]; 18.1% in experiment [3]; 21.8% in experiment [4]; -5.75% in experiment [5]; 42.8% in experiment [6].
As to `C/[N+]([O-])=C/c1ncc([N+](=O)[O-])n1CCO`, the growth inhibition in experiment [1] was 4.05%; in experiment [2] it was 5.9%; in experiment [3], 7.95%; in experiment [4] it was 25.1%; in experiment [5], -3.5%; in experiment [6], 25.6%.
In the case of `CC[N+](C)(CC)c1ccccc1`, the growth inhibition in experiment [1] is -4.35%; in experiment [2] it was -54.3%; in experiment [3] it was -18.6%; in experiment [4], 0.3%; in experiment [5], -33.5%; in experiment [6] it was 1.1%.
With `COc1ccc(C(CC(=O)O)CC(=O)O)cc1`, the growth inhibition in experiment [1] is 46.3%; in experiment [2], 12.3%; in experiment [3] it was 16.9%; in experiment [4], 15.1%; in experiment [5] it was 6.35%; in experiment [6] it was 44.5%.
Regarding `CCOC(=O)/C(Cc1ccccc1[N+](=O)[O-])=N/O`, the growth inhibition is 6.7% in experiment [1]; 2.85% in experiment [2]; 8.65% in experiment [3]; -13.4% in experiment [4]; 12.3% in experiment [5]; 26.6% in experiment [6].
As for `NC(Cc1c[nH]c2ccc([N+](=O)[O-])cc12)C(=O)O` (stereo not given), the growth inhibition was 15.9% in experiment [1]; -28.6% in experiment [2]; -24.8% in experiment [3]; 2.45% in experiment [4]; -48.6% in experiment [5]; -7.7% in experiment [6].
On to `COc1ccc(-c2ccccc2)cc1NC(C)=O`, for which the growth inhibition was 9.8% in experiment [1]; 15.2% in experiment [2]; 6.75% in experiment [3]; 20.9% in experiment [4]; 14% in experiment [5]; 16.5% in experiment [6].
Consider `CCCCC(CN(C)C)C(=O)/C=C/c1ccccc1` (stereo not given), for which the growth inhibition was 23.2% in experiment [1]; 2.9% in experiment [2]; 32.9% in experiment [3]; -0.7% in experiment [4]; 17.4% in experiment [5]; 27.8% in experiment [6].
Take `Nc1ncc[nH]c1=O`: the growth inhibition in experiment [1] was -16.1%; in experiment [2] it was -4.1%; in experiment [3] it was 1.25%; in experiment [4] it was -4.1%; in experiment [5], 2.9%; in experiment [6] it was -20.2%.
As for `NC(=O)C[n+]1cccc(C(=O)Nc2ccc(Cl)cc2)c1`, the growth inhibition in experiment [1] was 2.3%; in experiment [2], 9.3%; in experiment [3], 3.95%; in experiment [4], -23.4%; in experiment [5] it was 29.2%; in experiment [6] it was -0.75%.
For `COC(=O)C(C#N)(CCC(=O)c1ccccc1)CCC(=O)c1ccccc1`, the growth inhibition was 13.3% in experiment [1]; 17.3% in experiment [2]; 10.2% in experiment [3]; -8.65% in experiment [4]; 17.8% in experiment [5]; 9.8% in experiment [6].
